Experimental data reported in the supplement of paper PMC10849652.
The full data set covers some 7,900 targets. This sample favours those with a hit. About 0.6% of all pairs of compound and target were hits.

Columns and labels:
Experiment in all cases: log2 fold change, soluble protein after heating vs DMSO (PISA); higher = thermal stabilisation; K562 cells, 10 uM, 30 min; active = over 0.2 and 3.5 SD of the protein, either way, in both replicates (recomputed)
saracatinib = compound: CN1CCN(CCOc2cc(OC3CCOCC3)c3c(Nc4c(Cl)ccc5c4OCO5)ncnc3c2)CC1 [saracatinib]
Procedure, shortened: (§1)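 Aliquots of K562 cells (2×10^6 cells/mL) treated with 10 μM compound for 30 min were heated for 3 min over 48°C-58°C. After pooling and extraction in PBS with 0.5% NP-40 at 4°C, soluble protein from a 21,000xg, 90 min spin was quantified by TMTpro 16plex LC-MS/MS with channel sums equalised. Thermal stability is expressed against control samples, from duplicates, as a log2 fold change.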

sotrastaurin = compound: CN1CCN(c2nc(C3=C(c4c[nH]c5ccccc45)C(=O)NC3=O)c3ccccc3n2)CC1 [sotrastaurin]
Procedure, shortened: as §1

alvocidib = compound: CN1CC[C@H](c2c(O)cc(O)c3c(=O)cc(-c4ccccc4Cl)oc23)[C@H](O)C1 [alvocidib]
Procedure, shortened: as §1

Tubastatin A = compound: CN1CCc2c(c3ccccc3n2Cc2ccc(C(=O)NO)cc2)C1 [Tubastatin A]
Procedure, shortened: as §1

[1] = compound: CNC(=O)C1=CC=CC=C1NC2=NC(=NC=C2Cl)NC3=C(C=C(C=C3)N4CCOCC4)OC
Procedure, shortened: as §1

defactinib = compound: CNC(=O)c1ccc(Nc2ncc(C(F)(F)F)c(NCc3nccnc3N(C)S(C)(=O)=O)n2)cc1 [defactinib]
Procedure, shortened: as §1

rucaparib = compound: CNCc1ccc(-c2[nH]c3cc(F)cc4c3c2CCNC4=O)cc1 [rucaparib]
Procedure, shortened: as §1

[2] = compound: CNc1nc(-c2ccc3c(N)n[nH]c3c2)cc(N2C[C@@H](C(=O)NC3CCCCC3)CC[C@H]2C)n1
Procedure, shortened: as §1

encorafenib = compound: COC(=O)N[C@@H](C)CNc1nccc(-c2cn(C(C)C)nc2-c2cc(Cl)cc(NS(C)(=O)=O)c2F)n1 [encorafenib]
Procedure, shortened: as §1

[3] = compound: COC(=O)[C@H](CCSC)NC(=O)C1=C(C=C(C=C1)NC[C@H](CS)N)C2=CC=CC=C2
Procedure, shortened: as §1

[4] = compound: COC1=CC=C(C=C1)CN2C=CC3=C2C=C(C=C3)C(=O)NO
Procedure, shortened: as §1

filanesib = compound: CON(C)C(=O)N1N=C(c2cc(F)ccc2F)S[C@@]1(CCCN)c1ccccc1 [filanesib]
Procedure, shortened: as §1

zotarolimus = compound: CO[C@H]1C[C@@H]2CC[C@@H](C)[C@@](O)(O2)C(=O)C(=O)N2CCCC[C@H]2C(=O)O[C@H]([C@H](C)C[C@@H]2CC[C@H](n3cnnn3)[C@H](OC)C2)CC(=O)[C@H](C)/C=C(\C)[C@@H](O)[C@@H](OC)C(=O)[C@H](C)C[C@H](C)/C=C/C=C/C=C/1C [zotarolimus]
Procedure, shortened: as §1

idasanutlin = compound: COc1cc(C(=O)O)ccc1NC(=O)[C@@H]1N[C@@H](CC(C)(C)C)[C@](C#N)(c2ccc(Cl)cc2F)[C@H]1c1cccc(Cl)c1F [idasanutlin]
Procedure, shortened: as §1

alisertib = compound: COc1cc(Nc2ncc3c(n2)-c2ccc(Cl)cc2C(c2c(F)cccc2OC)=NC3)ccc1C(=O)O [alisertib]
Procedure, shortened: as §1

[5] = compound: COc1cc2nc(-c3cc(F)ccc3O)nc(N[C@@H]3CNC[C@H]3C(C)(C)O)c2cc1OC
Procedure, shortened: as §1

gefitinib = compound: COc1cc2ncnc(Nc3ccc(F)c(Cl)c3)c2cc1OCCCN1CCOCC1 [gefitinib]
Procedure, shortened: as §1

[6] = compound: COc1cccc2cc(-c3nc([C@H]4CC[C@H](C(=O)O)CC4)n4ncnc(N)c34)[nH]c12
Procedure, shortened: as §1

lapatinib = compound: CS(=O)(=O)CCNCc1ccc(-c2ccc3ncnc(Nc4ccc(OCc5cccc(F)c5)c(Cl)c4)c3c2)o1 [lapatinib]
Procedure, shortened: as §1

pictilisib = compound: CS(=O)(=O)N1CCN(Cc2cc3nc(-c4cccc5[nH]ncc45)nc(N4CCOCC4)c3s2)CC1 [pictilisib]
Procedure, shortened: as §1

Measured: log2 fold change

POLR2B (UniProt P30876)
inactive: saracatinib -0.071 | sotrastaurin -0.032 | Tubastatin A -0.01 | [1] -0.016 | defactinib 0.173 | rucaparib 0.174 | [2] -0.012 | encorafenib 0.056 | [3] -0.044 | [4] 0.034 | filanesib 0.031 | zotarolimus -0.012 | idasanutlin -0.039 | alisertib -0.057 | [5] 0.214 | gefitinib 0.064 | [6] 0.007 | lapatinib -0.018 | pictilisib 0.076
active: alvocidib 0.254

PTRHD1 (UniProt Q6GMV3)
Chain of UniProt Q6GMV3 (Q6GMV3 whole entry, looked up): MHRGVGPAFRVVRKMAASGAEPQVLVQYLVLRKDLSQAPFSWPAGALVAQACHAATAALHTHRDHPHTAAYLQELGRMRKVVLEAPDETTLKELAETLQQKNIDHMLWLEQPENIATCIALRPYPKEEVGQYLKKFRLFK
inactive: saracatinib -0.057 | sotrastaurin 0.061 | alvocidib -0.062 | Tubastatin A 0.052 | [1] 0.025 | defactinib 0 | rucaparib -0.015 | [2] -0.022 | encorafenib -0.064 | [3] 0.003 | [4] -0.051 | filanesib 0.065 | zotarolimus -0.008 | idasanutlin 0.042 | alisertib -0.103 | [5] -0.025 | gefitinib 0.085 | [6] 0.068 | lapatinib -0.061 | pictilisib 0.02

PJA2 (UniProt O43164)
inactive: saracatinib -0.057 | sotrastaurin -0.014 | alvocidib 0.054 | Tubastatin A 0.061 | [1] -0.013 | defactinib -0.003 | rucaparib 0.004 | [2] -0.053 | encorafenib -0.003 | [3] 0.049 | [4] -0.022 | filanesib 0.004 | zotarolimus -0.071 | idasanutlin 0.11 | alisertib -0.008 | [5] 0.024 | gefitinib -0.016 | [6] 0.001 | lapatinib -0.001 | pictilisib -0.049

PFDN1 (UniProt O60925)
Chain of UniProt O60925 (O60925 whole entry, looked up): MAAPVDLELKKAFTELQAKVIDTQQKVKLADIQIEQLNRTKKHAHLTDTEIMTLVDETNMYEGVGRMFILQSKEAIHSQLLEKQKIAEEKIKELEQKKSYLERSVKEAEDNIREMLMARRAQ
inactive: saracatinib -0.074 | sotrastaurin -0.014 | alvocidib -0.035 | Tubastatin A 0.022 | [1] -0.001 | defactinib -0.066 | rucaparib -0.095 | [2] 0.093 | encorafenib 0.008 | [3] -0.078 | [4] -0.048 | filanesib -0.007 | zotarolimus 0.091 | idasanutlin -0.024 | alisertib -0.042 | [5] -0.125 | gefitinib -0.002 | [6] 0.026 | lapatinib -0.047 | pictilisib 0.014

PPP2R5C isoform 4 (UniProt Q13362)
inactive: saracatinib -0.04 | sotrastaurin 0.009 | alvocidib -0.063 | Tubastatin A 0.012 | [1] -0.068 | defactinib -0.083 | rucaparib -0.003 | [2] -0.032 | encorafenib 0.06 | [3] -0.025 | [4] 0.125 | filanesib -0.018 | zotarolimus -0.019 | idasanutlin 0.017 | alisertib 0.031 | [5] 0.155 | gefitinib -0.004 | [6] 0.002 | lapatinib 0.053 | pictilisib 0.021

POLR1A (UniProt O95602)
Chain of UniProt O95602 (O95602 whole entry, looked up): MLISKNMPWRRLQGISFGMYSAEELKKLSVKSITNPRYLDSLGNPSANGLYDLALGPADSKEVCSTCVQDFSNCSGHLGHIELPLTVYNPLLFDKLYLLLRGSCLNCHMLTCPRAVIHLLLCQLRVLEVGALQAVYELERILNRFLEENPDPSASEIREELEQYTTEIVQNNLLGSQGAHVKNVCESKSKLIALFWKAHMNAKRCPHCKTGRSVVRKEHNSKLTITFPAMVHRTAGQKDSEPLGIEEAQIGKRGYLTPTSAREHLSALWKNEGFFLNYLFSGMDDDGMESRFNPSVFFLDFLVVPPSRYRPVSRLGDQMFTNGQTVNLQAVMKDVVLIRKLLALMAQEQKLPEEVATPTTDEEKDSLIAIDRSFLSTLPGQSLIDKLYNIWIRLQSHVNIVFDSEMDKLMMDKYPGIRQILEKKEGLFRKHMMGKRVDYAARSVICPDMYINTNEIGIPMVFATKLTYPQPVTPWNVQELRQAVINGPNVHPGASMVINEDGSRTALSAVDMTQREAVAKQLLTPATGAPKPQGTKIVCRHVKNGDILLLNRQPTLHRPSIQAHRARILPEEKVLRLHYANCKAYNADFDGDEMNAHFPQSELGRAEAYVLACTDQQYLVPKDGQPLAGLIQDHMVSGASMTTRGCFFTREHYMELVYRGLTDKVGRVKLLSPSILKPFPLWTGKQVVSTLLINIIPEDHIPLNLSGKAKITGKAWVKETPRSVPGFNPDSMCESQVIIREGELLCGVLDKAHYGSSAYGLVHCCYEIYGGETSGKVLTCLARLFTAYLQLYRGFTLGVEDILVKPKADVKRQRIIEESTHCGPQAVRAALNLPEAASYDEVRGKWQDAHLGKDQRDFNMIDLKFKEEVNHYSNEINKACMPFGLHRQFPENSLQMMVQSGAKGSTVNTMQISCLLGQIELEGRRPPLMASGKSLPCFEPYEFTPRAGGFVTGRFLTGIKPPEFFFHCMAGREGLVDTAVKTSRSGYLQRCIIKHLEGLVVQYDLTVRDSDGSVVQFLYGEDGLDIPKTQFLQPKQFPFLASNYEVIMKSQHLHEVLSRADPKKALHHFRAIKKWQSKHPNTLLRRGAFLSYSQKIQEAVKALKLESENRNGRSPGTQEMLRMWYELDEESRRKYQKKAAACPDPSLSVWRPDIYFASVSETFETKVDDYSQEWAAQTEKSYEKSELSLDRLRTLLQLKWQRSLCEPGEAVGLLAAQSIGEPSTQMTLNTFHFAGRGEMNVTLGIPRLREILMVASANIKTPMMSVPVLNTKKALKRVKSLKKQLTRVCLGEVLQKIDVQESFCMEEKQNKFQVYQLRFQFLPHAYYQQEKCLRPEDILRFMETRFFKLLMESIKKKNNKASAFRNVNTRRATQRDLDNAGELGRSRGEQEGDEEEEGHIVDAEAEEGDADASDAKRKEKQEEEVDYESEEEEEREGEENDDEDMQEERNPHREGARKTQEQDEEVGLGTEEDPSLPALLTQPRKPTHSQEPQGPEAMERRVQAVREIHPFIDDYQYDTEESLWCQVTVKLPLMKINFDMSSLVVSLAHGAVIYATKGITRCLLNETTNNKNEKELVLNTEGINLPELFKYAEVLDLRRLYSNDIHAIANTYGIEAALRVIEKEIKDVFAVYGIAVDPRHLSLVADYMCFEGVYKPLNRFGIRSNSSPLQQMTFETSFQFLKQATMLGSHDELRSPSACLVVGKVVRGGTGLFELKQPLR
inactive: saracatinib -0.027 | sotrastaurin -0.151 | alvocidib -0.06 | Tubastatin A 0.148 | [1] -0.138 | defactinib -0.011 | rucaparib 0.064 | [2] -0.089 | encorafenib -0.015 | [3] 0.115 | [4] 0.248 | filanesib 0.075 | zotarolimus -0.05 | idasanutlin 0.063 | alisertib -0.076 | [5] -0.007 | gefitinib 0.037 | [6] -0.008 | lapatinib 0.069 | pictilisib 0.078

PHKA2 (UniProt P46019)
Chain of UniProt P46019 (P46019 whole entry, looked up): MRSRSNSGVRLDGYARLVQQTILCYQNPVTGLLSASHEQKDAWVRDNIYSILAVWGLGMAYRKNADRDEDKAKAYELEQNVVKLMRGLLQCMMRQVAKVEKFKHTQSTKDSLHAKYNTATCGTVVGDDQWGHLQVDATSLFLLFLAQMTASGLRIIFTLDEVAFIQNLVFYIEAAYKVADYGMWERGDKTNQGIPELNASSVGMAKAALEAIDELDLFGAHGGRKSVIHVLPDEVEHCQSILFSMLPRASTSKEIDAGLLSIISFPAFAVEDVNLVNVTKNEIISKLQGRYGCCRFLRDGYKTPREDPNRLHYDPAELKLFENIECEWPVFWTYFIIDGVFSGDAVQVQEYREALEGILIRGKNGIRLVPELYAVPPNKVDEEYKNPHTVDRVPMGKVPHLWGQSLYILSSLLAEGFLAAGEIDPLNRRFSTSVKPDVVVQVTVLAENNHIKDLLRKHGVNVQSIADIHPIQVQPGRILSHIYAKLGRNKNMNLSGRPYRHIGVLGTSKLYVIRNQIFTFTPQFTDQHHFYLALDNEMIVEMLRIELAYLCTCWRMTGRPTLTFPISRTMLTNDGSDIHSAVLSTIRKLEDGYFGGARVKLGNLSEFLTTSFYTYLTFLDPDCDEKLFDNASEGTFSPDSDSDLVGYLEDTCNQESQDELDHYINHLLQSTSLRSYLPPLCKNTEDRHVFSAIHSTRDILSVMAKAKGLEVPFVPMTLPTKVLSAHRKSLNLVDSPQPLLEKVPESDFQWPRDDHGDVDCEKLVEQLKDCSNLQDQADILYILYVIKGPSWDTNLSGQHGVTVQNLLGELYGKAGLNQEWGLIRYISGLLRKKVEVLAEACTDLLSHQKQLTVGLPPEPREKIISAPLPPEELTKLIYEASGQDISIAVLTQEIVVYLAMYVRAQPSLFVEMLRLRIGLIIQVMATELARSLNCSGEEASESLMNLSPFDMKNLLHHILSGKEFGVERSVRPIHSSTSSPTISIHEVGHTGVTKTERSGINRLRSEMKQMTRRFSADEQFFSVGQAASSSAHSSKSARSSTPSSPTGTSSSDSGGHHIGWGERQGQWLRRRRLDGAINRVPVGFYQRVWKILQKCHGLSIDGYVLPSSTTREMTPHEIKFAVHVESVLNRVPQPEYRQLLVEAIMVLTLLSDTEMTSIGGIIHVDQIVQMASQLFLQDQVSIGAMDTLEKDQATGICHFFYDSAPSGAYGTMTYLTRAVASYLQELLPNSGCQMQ
inactive: saracatinib 0.032 | sotrastaurin -0.085 | alvocidib -0.088 | Tubastatin A -0.021 | [1] 0.135 | defactinib 0.012 | rucaparib -0.063 | [2] -0.009 | encorafenib -0.022 | [3] -0.03 | [4] -0.17 | filanesib -0.055 | zotarolimus 0.022 | idasanutlin -0.104 | alisertib -0.067 | [5] 0.064 | gefitinib -0.006 | [6] 0.025 | lapatinib -0.037 | pictilisib 0.078

PTPMT1 (UniProt Q8WUK0)
Chain of UniProt Q8WUK0 (Q8WUK0 whole entry, looked up): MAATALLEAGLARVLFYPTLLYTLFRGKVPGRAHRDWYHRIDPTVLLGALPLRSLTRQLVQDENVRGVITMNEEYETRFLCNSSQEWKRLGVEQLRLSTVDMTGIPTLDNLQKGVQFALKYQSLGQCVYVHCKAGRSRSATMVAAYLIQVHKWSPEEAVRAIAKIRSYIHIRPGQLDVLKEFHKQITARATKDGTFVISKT
inactive: saracatinib -0.037 | sotrastaurin -0.059 | alvocidib -0.008 | Tubastatin A -0.063 | [1] 0.027 | defactinib -0.07 | rucaparib -0.118 | [2] -0.019 | encorafenib 0.044 | [3] 0.045 | [4] -0.084 | filanesib -0.26 | zotarolimus -0.027 | idasanutlin -0.002 | alisertib 0.006 | gefitinib -0.021 | [6] 0.034 | lapatinib -0.064 | pictilisib 0.02
active: [5] -0.327

PNPLA2 (UniProt Q96AD5)
inactive: saracatinib 0.015 | sotrastaurin -0.028 | alvocidib -0.058 | Tubastatin A -0.034 | [1] -0.039 | defactinib 0 | rucaparib -0.06 | [2] 0.154 | encorafenib -0.012 | [3] -0.056 | [4] -0.089 | filanesib -0.134 | zotarolimus 0.002 | idasanutlin -0.082 | alisertib 0.014 | [5] -0.077 | gefitinib -0.048 | [6] 0.029 | lapatinib -0.032 | pictilisib 0.02

PIKFYVE (UniProt Q9Y2I7)
inactive: saracatinib -0.001 | sotrastaurin -0.081 | alvocidib -0.175 | Tubastatin A -0.032 | [1] 0.009 | defactinib -0.033 | rucaparib 0.068 | [2] -0.106 | encorafenib 0.099 | [3] -0.025 | [4] 0.03 | filanesib -0.036 | zotarolimus -0.074 | idasanutlin -0.096 | alisertib 0.016 | [5] -0.037 | gefitinib -0.308 | [6] -0.044 | lapatinib -0.098 | pictilisib -0.047

PHF5A (UniProt Q7RTV0)
Chain of UniProt Q7RTV0 (Q7RTV0 whole entry, looked up): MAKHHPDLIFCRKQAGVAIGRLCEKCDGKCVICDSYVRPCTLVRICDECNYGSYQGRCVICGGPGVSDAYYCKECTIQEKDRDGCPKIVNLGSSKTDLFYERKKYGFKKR
inactive: saracatinib 0.069 | sotrastaurin 0.047 | alvocidib 0.045 | Tubastatin A -0.027 | [1] 0.05 | defactinib 0.141 | rucaparib 0.04 | [2] -0.086 | encorafenib -0.017 | [3] 0.023 | [4] 0.014 | filanesib 0.087 | zotarolimus -0.024 | idasanutlin 0.056 | alisertib -0.033 | [5] 0.067 | gefitinib 0.003 | [6] 0.026 | lapatinib -0.051 | pictilisib 0.071

POLR2I (UniProt P36954)
inactive: saracatinib 0.134 | sotrastaurin 0.033 | alvocidib 0.371 | Tubastatin A -0.266 | [1] 0.009 | defactinib 0.141 | rucaparib 0.162 | [2] 0.02 | encorafenib 0.015 | [3] 0.023 | [4] -0.012 | filanesib 0.041 | zotarolimus -0.017 | idasanutlin 0.029 | alisertib 0.061 | [5] 0.076 | gefitinib -0.003 | [6] 0.062 | lapatinib -0.006 | pictilisib -0.041

PGGT1B (UniProt P53609)
Chain of UniProt P53609 (P53609 whole entry, looked up): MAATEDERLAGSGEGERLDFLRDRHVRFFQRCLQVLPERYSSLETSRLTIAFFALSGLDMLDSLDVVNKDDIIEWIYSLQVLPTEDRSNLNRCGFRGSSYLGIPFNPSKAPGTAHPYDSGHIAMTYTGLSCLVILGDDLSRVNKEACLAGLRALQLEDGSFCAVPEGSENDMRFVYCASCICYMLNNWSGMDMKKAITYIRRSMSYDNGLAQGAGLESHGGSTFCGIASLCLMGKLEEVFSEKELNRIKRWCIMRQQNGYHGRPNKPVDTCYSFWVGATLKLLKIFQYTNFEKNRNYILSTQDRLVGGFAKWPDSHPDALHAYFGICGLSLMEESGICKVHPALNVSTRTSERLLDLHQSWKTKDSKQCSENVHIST
active: [3] 0.227
inactive: saracatinib 0 | sotrastaurin 0.121 | alvocidib -0.014 | Tubastatin A -0.047 | [1] -0.025 | defactinib 0.001 | rucaparib -0.032 | [2] -0.017 | encorafenib 0.013 | [4] -0.112 | filanesib 0.047 | zotarolimus -0.006 | idasanutlin -0.025 | alisertib -0.03 | [5] -0.031 | gefitinib -0.013 | [6] 0.058 | lapatinib -0.019 | pictilisib 0.037

PIP4P1 isoform 2 (UniProt Q86T03)
active: filanesib -0.32
inactive: saracatinib 0.014 | sotrastaurin -0.108 | alvocidib 0.066 | Tubastatin A -0.005 | [1] 0 | defactinib 0.039 | rucaparib -0.026 | [2] -0.059 | encorafenib -0.027 | [3] 0.015 | [4] 0.089 | zotarolimus 0.004 | idasanutlin 0.002 | alisertib 0.032 | [5] -0.072 | gefitinib -0.018 | [6] -0.058 | lapatinib 0.06 | pictilisib -0.061

PRIM1 (UniProt P49642)
inactive: saracatinib -0.109 | sotrastaurin -0.111 | alvocidib -0.007 | Tubastatin A 0.042 | [1] 0.116 | defactinib -0.107 | rucaparib 0.084 | [2] 0.051 | encorafenib 0.153 | [3] -0.082 | [4] 0.04 | filanesib 0.001 | zotarolimus 0.073 | idasanutlin -0.06 | alisertib 0.052 | [5] -0.012 | gefitinib 0.011 | [6] -0.053 | lapatinib 0.007 | pictilisib 0.021

PPP1R12A (UniProt O14974)
Chain of UniProt O14974 (O14974 whole entry, looked up): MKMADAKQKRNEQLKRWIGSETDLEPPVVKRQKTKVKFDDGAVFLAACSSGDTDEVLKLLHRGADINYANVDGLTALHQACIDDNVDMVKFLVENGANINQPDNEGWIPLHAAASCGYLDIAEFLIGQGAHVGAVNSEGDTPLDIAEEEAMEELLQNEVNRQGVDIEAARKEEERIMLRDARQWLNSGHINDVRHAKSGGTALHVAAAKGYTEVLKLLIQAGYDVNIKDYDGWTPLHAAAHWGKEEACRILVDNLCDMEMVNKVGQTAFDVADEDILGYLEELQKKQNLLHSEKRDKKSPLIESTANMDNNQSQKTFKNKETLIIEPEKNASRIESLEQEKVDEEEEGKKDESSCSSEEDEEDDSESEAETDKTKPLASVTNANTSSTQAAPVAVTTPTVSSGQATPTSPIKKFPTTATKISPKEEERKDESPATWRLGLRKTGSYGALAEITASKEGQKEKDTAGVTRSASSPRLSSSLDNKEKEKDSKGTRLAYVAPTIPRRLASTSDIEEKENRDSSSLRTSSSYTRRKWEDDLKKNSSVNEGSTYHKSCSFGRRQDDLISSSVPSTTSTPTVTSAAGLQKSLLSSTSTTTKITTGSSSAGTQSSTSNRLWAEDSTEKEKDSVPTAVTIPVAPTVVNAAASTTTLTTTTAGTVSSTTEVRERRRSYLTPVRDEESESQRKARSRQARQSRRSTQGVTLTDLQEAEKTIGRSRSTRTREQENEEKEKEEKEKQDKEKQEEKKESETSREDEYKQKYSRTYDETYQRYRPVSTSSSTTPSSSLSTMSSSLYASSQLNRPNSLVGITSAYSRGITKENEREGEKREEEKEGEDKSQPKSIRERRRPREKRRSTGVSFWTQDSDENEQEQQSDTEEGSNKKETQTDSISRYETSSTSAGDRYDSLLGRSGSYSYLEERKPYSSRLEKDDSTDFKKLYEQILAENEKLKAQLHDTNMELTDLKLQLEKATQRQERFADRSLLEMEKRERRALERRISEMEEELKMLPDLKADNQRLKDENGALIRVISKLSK
inactive: saracatinib -0.048 | sotrastaurin -0.054 | alvocidib -0.187 | Tubastatin A 0.01 | [1] -0.052 | defactinib -0.187 | rucaparib -0.012 | [2] -0.197 | encorafenib 0.057 | [3] -0.043 | [4] 0.003 | filanesib 0.064 | zotarolimus 0.048 | idasanutlin 0.041 | alisertib 0.028 | gefitinib 0.009 | [6] -0.006 | lapatinib 0.036 | pictilisib 0.005
active: [5] -0.658
